Yeast superoxide – reduction of superoxide in aged yeast, primary screen, HTS; S. cerevisiae aged cells, superoxide DHE fluorescence; stronger effect = lower value; 330,000 compounds, 0.18% hits; superoxide response (% of plate mean), % at 10 µM;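 active = superoxide response under a set limit, about three screen SD below normal, cut at about 65% in these data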;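 note: yeast aged for seven days with compound at 30 °C before DHE staining; 100% = average MFI of all compound-treated wells on the plate with controls excluded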
PolyA inh – polyadenylation inhibitors in yeast reporter cells, primary screen, luminescence, S. cerevisiae. S. cerevisiae SKY197-pL101 polyadenylation reporter, beta-gal luminescence; efflux-impaired pdr1/pdr3 knockout yeast; score 100 = 6 SD above DMSO. activity score, % at 12 µM. 300,000 compounds, 0.02% hits;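 active = lowest replicate activity score at least 50, where 100 means six control SD above control mean; inconclusive = lowest score under 50 but half or more replicates reach 50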;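 note: yeast exposed to compound for 9 h at 30 °C; higher score means more reporter readthrough which indicates perturbed polyadenylation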
Calb FLC – C. albicans growth inhibition with fluconazole, primary screen, CaCi-2 strain, Alamar Blue fluorescence; C. albicans CaCi-2 (fluconazole-resistant clinical isolate) + fluconazole, 48 h; growth inhibition, % (test concentration not listed); 300,000 compounds, 0.57% hits; AID 1979, 2009;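 active = growth inhibition above about 58% in most replicates, limit read from the data, passing the limit was not always enough; inconclusive = exactly half the replicates above a set limit; inactive = most replicates below a set limit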;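 note: all wells also contain fluconazole at 8 µg/ml as a sub-toxic cotreatment; 0% = median of DMSO wells and 100% = median of geldanamycin control wells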
Platelet DG rel – inhibitors of platelet dense granule secretion, primary screen, cell-based, MLPCN, human platelets | human platelet-rich plasma, SFLLRN dense granule ATP release, luminescence | inhibition, %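 (compounds screened at 7.5 µM in platelet-rich plasma)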 | 300,000 compounds, 0.22% hits | AID 1663, 2009;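 active = mean replicate score, as percent of positive control, at or above 50; inconclusive = mean below 50 but at least one replicate at or above 50; inactive = mean and every replicate below 50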
SKKanGAS inh – S. pyogenes SKKanGAS growth inhibitors in kanamycin, primary screen, streptokinase expression inhibitor project, SKKanGAS strain, BacTiter-Glo luminescence | AID 1662, 2009 | 300,000 compounds, 1.3% hits | inhibition, % at 7.5 µM | 6 h;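 active = mean replicate score, as percent of positive control median, at least 50; inconclusive = mean below 50 but one replicate at or above 50; inactive = mean and every replicate below 50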;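 note: strain carries kanamycin resistance gene driven by streptokinase promoter and grows in 40 µg/ml kanamycin; loss of luminescence reflects streptokinase promoter inhibition or plain growth inhibition; 0% = median of DMSO wells and 100% = positive control at its reference dose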
The depositor's hits bear a star; u = inconclusive; x = not tested or not shown. Compounds with a hit are over-represented: about 2% of the library has one in this group of screens.

SMILES	Yeast superoxide	PolyA inh	Calb FLC	Platelet DG rel	SKKanGAS inh
CCOC(=O)N1CCN(Cc2cc(Cl)c3cccnc3c2O)CC1	102.7	-31.5	116.1*	-5.5	66.4*
Clc1ccc(/C=C/c2nc3ccccc3[nH]2)c(Cl)c1	89.5	-8.8	55.4	60.0*	43.2
CCn1c(=O)c(C(=O)NCc2ccc(F)cc2)c(O)c2ccccc21	102.6	11.1	u	0.0	23.1
CCCc1nnc(NC(=O)CCC(=O)N2CCC(C)CC2)s1	107.7	8.2	8.1	1.8	3.7
O=S(=O)(NCC(c1ccco1)N1CCN(c2ccc(F)cc2)CC1)c1ccc2c(c1)OCCO2 (stereo unspecified)	100.6	-25.1	114.0*	-4.9	5.8
Cc1ccc(/C=C/c2ccc(=O)n(Cc3ccc(F)cc3)n2)cc1	98.7	-5.2	0.0	-0.4	-4.7
COc1cccc(/C=N/Nc2ccccc2C(=O)O)c1O	111.3	-7.2	10.4	9.1	5.1
COc1cccc(C(NC(C)=O)c2ccc3cccnc3c2O)c1 (stereo unspecified)	104.0	-2.4	79.6*	1.3	29.7
CN1CCN(C(c2ccccn2)c2cc(Cl)c3cccnc3c2O)CC1 (stereo unspecified)	131.8	-18.0	100.7*	1.4	19.0
FC(F)(F)c1cc(CCN2C(=S)NC[C@@H]2CC2CCCCC2)cc(C(F)(F)F)c1	100.0	4.6	-3.5	-5.6	68.0*
C=CCSc1n[nH]c(-c2ccc(OCCCC)cc2)n1	74.3	15.2	u	2.7	-1.7
O=C(C[C@@H]1C/C=C\C[C@@H](Cc2ccc(F)cc2)C(=O)OC[C@@H]2CCCN2C1=O)NCCO	92.9	x	x	x	x
CCOC(=O)c1cc(-c2csc(Nc3c(C)cc(C)cc3C)n2)on1	96.8	-14.7	14.4	x	11.4
CC(C)S(=O)(=O)c1csc(NC(=O)Nc2cc(Cl)ccc2Cl)c1Cl	96.3	2.7	-24.0	-1.6	58.2*
COc1ccc(NC(=O)NC(C)c2ccccc2)cc1 (stereo unspecified)	135.5	x	100.1*	x	x
Cc1oc2c(c1C(=O)NCc1cccnc1)C(=O)c1ccccc1C2=O	177.1	u	-13.3	-15.4	85.9*
O=c1c2ccccc2oc2cc(OCc3ccc(F)cc3)cc(O)c12	99.5	11.4	0.6	1.2	3.9
Cn1c(SCc2cccc(C#N)c2)nc2ccccc2c1=O	101.1	-11.0	17.1	6.1	-6.4
O=C(COC(=O)c1ccc(Br)c(S(=O)(=O)N2CCOCC2)c1)NC1CC1	97.2	x	x	x	x
Cc1ccc(C)c(OCC(=O)Nc2ccccc2C(=O)N2CCOCC2)c1	92.3	3.9	5.3	11.9	12.5
O=C(Nc1nc(-c2ccccc2)nc2ccccc12)c1ccc(F)cc1	84.0	-13.9	-13.0	-12.7	-15.1
O=C(Nc1nnc(SCc2ccc(F)cc2)s1)c1cccnc1Cl	111.1	1.6	1.2	-1.5	12.0
Cc1cc(C(=O)Nc2ccccc2C(=O)O)ccc1NC(=O)COc1cccc(C)c1C	x	10.7	3.3	5.6	53.6*
O=C(CC1CC2CCC1C2)Nc1nc(-c2ccccn2)cs1 (stereo unspecified)	98.1	-7.9	86.5*	3.9	76.2*
COc1ccc2ccc3c(c2c1)N=C[C@]1(O3)N(C)c2ccccc2C1(C)C	106.7	25.2	1.9	-5.6	55.8*
SMILES	Yeast superoxide	PolyA inh	Calb FLC	Platelet DG rel	SKKanGAS inh
Cc1cc(C)n(-c2nc(NC(C)C)nc(NC(C)C)n2)n1	102.3	4.3	-20.5	11.7	2.7
Cc1csc(=O)n1CCC(=O)OCC(=O)Nc1cccc(C#N)c1	97.8	14.0	x	9.3	-19.8
Cc1cc(=O)n2[nH]c(-c3ccccc3)cc2n1	94.4	-5.6	7.4	0.0	-1.9
CCOC(=O)COc1ccc(S(=O)(=O)N2CCN(c3ccccc3F)CC2)cc1	99.0	10.0	103.4*	-1.7	-7.6
CCOc1ccccc1NC(=S)N1CCC(c2nc3ccccc3o2)CC1	97.2	-8.6	1.6	1.5	-3.0
O=C(Cc1cn(Cc2cccc(Cl)c2)c2ccccc12)N1CCCCCC1	97.6	3.6	-1.0	-0.4	13.8
CN(C(=O)COC(=O)c1ccccc1Cc1ccccc1)C1CCS(=O)(=O)C1 (stereo unspecified)	103.4	4.8	-0.1	-3.1	-3.8
CC1=NOC2(C1)N(C)c1ccccc1C2(C)C (stereo unspecified)	105.9	12.4	u	-14.8	-7.1
Cc1cc(C)n(-c2nc(NCCCO)c3c4c(sc3n2)CCCC4)n1	99.1	-0.6	-9.3	9.1	54.8*
CN(C(=O)Cn1nnc(-c2ccccc2)n1)C1CCS(=O)(=O)C1 (stereo unspecified)	95.1	-3.5	-0.5	-8.8	-3.7
O=C(Nc1cccc(NC(=O)c2cccs2)c1)c1ccc([N+](=O)[O-])o1	126.5	11.2	64.7	16.9	58.8*
COc1ccc(-c2cc3nc[nH]c(=O)c3s2)cc1	97.7	-9.8	5.1	9.6	56.5*
CC1=C(C#N)c2nc(N)c(C#N)c(C)c2/C1=C\c1ccc(C)cc1	116.3	-17.0	11.1	-4.5	70.6*
C=C(C)[C@@H]1CC[C@]2(C(=O)O)CC[C@]3(C)C(CCC4[C@@]5(C)CC[C@H](O)C(C)(C)C5CC[C@]43C)C12 (stereo partly specified)	82.5	16.3	1.5	-7.2	24.7
CC(C)(C)c1nc(SCC(=O)c2ccccc2)c2ccccc2n1	87.7	-8.1	3.1	9.3	62.0*
CC(C)(C)c1nc(SCC(=O)N2CCCC2)c2ccccc2n1	73.5	9.5	-1.7	6.2	-0.7
CC(=O)Oc1ccc(OC(C)=O)c2c1CC(C)=C(C)C2	89.8	9.5	-3.3	0.1	1.9
CCN(CCn1cccn1)Cc1cn[nH]c1-c1cccc2ccccc12	100.8	-8.6	6.6	59.5*	-5.8
CCOC(=O)c1cnn(-c2nc3c(C)cccc3s2)c1C	99.6	-1.0	-3.2	2.8	2.5
Cc1ccc(S(=O)(=O)c2cc3ccccc3oc2=O)cc1	108.5	11.1	u	5.2	3.6
COc1ccc2nc(-n3c(C)ccc3C)sc2c1	92.5	-2.0	2.3	-2.1	54.4*
CCC1=NN(C(=O)c2ccc(Cl)cc2)C(O)(c2ccc(C)cc2)C1 (stereo unspecified)	104.6	-3.8	-0.2	1.6	-1.6
O=Nc1c(-c2c(O)[nH]c3cc(Br)ccc23)[nH]c2ccccc12	100.6	-6.9	52.6	2.0	95.2*
CCN1C(=O)Nc2cccc3cccc1c23	103.5	-11.1	2.2	58.9*	-7.4
COc1cccc(OC)c1NC(=O)Cn1nc(-c2ccc3c(c2)OCCO3)ccc1=O	90.7	20.3	9.9	-3.7	0.2
CN(C)CCOc1ccc(/C(=C(/CCCl)c2ccccc2)c2ccccc2)cc1	87.9	2.0	x	0.7	101.4*
CSCC[C@H](NC(=O)c1nn(C)c(=O)c2ccccc12)c1nc2ccccc2[nH]1	84.9	-5.8	4.7	-1.8	74.0*
CN1CCN(Cc2cc(Cl)c3cccnc3c2OC(=O)c2cccs2)CC1	105.0	40.9	2.4	-1.3	0.5
CCC(O)CC(C(=O)NNc1ccccc1)C(=O)NNc1ccccc1 (stereo unspecified)	98.1	-32.3	100.4*	2.5	5.0

Screening data from PubChem BioAssay.
